TGFb inhibitor = qHTS for Inhibitors of TGF-b. HepG2 CAGA-GFP TGF-b/SMAD3 reporter, GFP fluorescence, 18 h; TGF-beta stimulated, 500 pg/mL final. Potency, µM (highest dose often 46.1 µM), without a hit: top-dose activity, negative = inhibition, most hits filed as inhibitors. actives 1.2% (n = 410,000). AID 588855, 2011; note: % is set by controls: 0 for no effect and ±100 for the full control effect; nearly all actives have a fitted effect of over 65% in size
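Cell-based qHTS in HEPG2 carrying a CAGA-GFP Smad reporter; compounds added before 500 pg/mL final TGF-beta, 18 h incubation at 37 degrees C, GFP fluorescence quantified per cell by imaging cytometry.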
ATXN viability = Viability Counterscreen for Primary qHTS for Inhibitors of ATXN expression | S2 cells (HEK-293 line with an ATXN2-luciferase reporter) viability, CellTiter-Fluor protease fluorescence, 24 h | actives 0.49% (n = 400,000) | Potency, µM (top dose mostly 56.7 µM), most hits filed as cytotoxic; note: nearly all actives have a fitted effect of over 40% in size
ATXN2 expr inh = Primary qHTS for Inhibitors of ATXN expression; HEK-293 ATXN2-luciferase reporter, luminescence, 24 h; AID 1745845, 2022; Potency, µM (series often up to 57 µM), for inactives: top-dose activity change, negative = inhibition, usual class: inhibitors; actives 0.72% (n = 360,000); note: % is set by controls: 0 for no effect and ±100 for the full control effect; nearly all actives have a fitted effect of over 55% in size
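qHTS (up to 57 uM final) was run with 24 h compound exposure of reporter cells at 37 °C. Each well was multiplexed: SteadyGlo luminescence measured ATXN2-luciferase expression after a fluorogenic Gly-Phe-AFC viability readout (25 uM final).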
HepG2 tox = qHTS for Inhibitors of TGF-b: Cytotox Counterscreen | HepG2 CAGA-GFP viability, ATP luminescence, 18 h | AID 588856, 2011 | actives 0.76% (n = 410,000) | Potency, µM (series often up to 46.1 µM), for the others: at the highest dose activity change, negative = cytotoxicity, usual class: cytotoxic
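CellTiter-Glo luminescence gave cytotoxicity after 18 hours at 37 degrees C. The cells were HepG2 CAGA-GFP in 1% FBS DMEM, stimulated with 500 pg/mL TGF-beta after compound addition. %Activity was normalised to no-cell wells (complete cell-killing) and DMSO (no toxicity), and curves were fitted and classified.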
Nrf2 block = Nrf2 qHTS screen for inhibitors; Potency, µM (titrated, usually from 46 µM), inactives show top-dose activity change, negative = inhibition, usual class: inhibitors; actives 2.1% (n = 360,000); A549 ARE-Fluc reporter, luciferase luminescence, 18-24 h; note: % is set by controls: 0 for no effect and ±100 for the full control effect; nearly all actives have a fitted effect of over 60% in size
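Concentration-response testing used A549 ARE_Fluc cells at 5000 cells/well. Following an 18-24 h compound incubation, viability was read by fluorescence (Ex 405/Em 525) and luciferase output by luminescence.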
A549 tox = Nrf2 qHTS screen for inhibitors: counterscreen for cytotoxicity; A549 ARE-Fluc cells, CellTiter-Fluor viability, 18-24 h; Potency, µM (doses to about 46 µM), without a hit: at the highest dose activity change, negative = cytotoxicity, hits mostly inhibitors; actives 0.16% (n = 390,000); note: % is set by controls: 0 for no effect and ±100 for the full control effect
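A549 ARE-Fluc cells in 5% FBS OPTI-MEM, 5000 cells/well, rested 2 h then exposed to compounds in concentration-response for 18-24 h at 37 °C. Viability by CellTiter-Fluor fluorescence (Ex 405/Em 525) after 30 min; luciferase luminescence (BugLite, 15 min, RT) read afterwards.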
The depositor's hits bear a star; i = inactive; ? = inconclusive; nt = no result given; [ ] = remark or other dose. Compounds with a hit are over-represented: about 3.8% of the library has one in this group of screens. Calls come from the whole dose curve; as a rule, active = well fitted curve in the direction sought with a large enough effect; inconclusive = small, poorly fitted or top-dose-only effect, or another doubt; inactive = no such curve, though single readings can be large; an effect the other way counts as inactive or inconclusive. Potency is the fitted concentration of half-maximal effect.

SMILES | TGFb inhibitor | ATXN viability | ATXN2 expr inh | HepG2 tox | Nrf2 block | A549 tox
Cc1ccc(C(=O)c2ccc(O)cc2)cc1C | -11% | i | 23% | -9% | 15% | 1%
O=Nc1ccc(NO)c2ccccc12 | 13µM* | i | nt | -155% | nt | nt
CS(=O)(=O)c1ccc(-c2sc3ccccc3c2C(=O)NCCCN2CCOCC2)cc1 | 10% | i | 7% | -10% | -7% | 1%
Cc1ncsc1C(=O)N1CCCC(CNS(=O)(=O)c2cccs2)C1 (stereo unspecified) | -6% | i | -25% | 4% | 8% | 18%
Cc1ccc(-n2[nH]c(C)c(/C=N/n3c(C)nc4ccccc4c3=O)c2=O)cc1 | 3% | i | -23% | 6.3µM* | ? | 17%[1.84 µM]
CN(C(=O)c1cccc(NC(=O)c2ccco2)c1)c1ccccc1 | 14% | i | 27% | -7% | -10% | -2%
CN(C)S(=O)(=O)c1cccc(NC(=O)c2cccc(NS(=O)(=O)c3ccccc3)c2)c1 | ? | i | -21% | -22% | 15µM* | ?
COc1ccc(-c2csc(N(CCCN(C)C)C(=O)c3ccccc3Cl)n2)cc1 | ? | i | ? | -44% | 9% | -15%
Cc1nc(C)n(CC(=O)NCC2Cc3cc(-c4cccc(OC(F)(F)F)c4)ccc3O2)n1 (stereo unspecified) | nt | i | nt | nt | nt | nt
Cc1c(C(=O)Nc2ccc(F)cc2)nnn1-c1cccc(C(F)(F)F)c1 | -2% | i | 0% | 0% | 21µM* | -15%
COc1ccc(Cl)cc1NC(=O)CCS(=O)(=O)c1nc(-c2cccs2)cc(C(F)(F)F)n1 | ? | nt | nt | -101% | -1%[9.27 µM] | 9%
CCCCCCCC[n+]1cccc(C(=O)N(CC)CC)c1 | 16% | i | nt | 13% | 10% | 13%
CC(O)C(NS(=O)(=O)c1ccc(Cl)cc1)C(=O)OCCOc1ccc(F)cc1 (stereo unspecified) | ? | i | nt | -50% | nt | nt
CCN(CC)S(=O)(=O)c1nnc(NC(=O)COc2ccc(Cl)cc2)s1 | -23% | i | -5% | -21% | 4.1µM* | 0%
COC(=O)c1cc(CSc2nc3ccccc3c(=O)n2C)oc1C | 21% | i | -20% | 5% | 18µM* | 5%
N#Cc1cccc(S(=O)(=O)N2CCN(c3ccnc4cc(Cl)ccc34)CC2)c1 | -20% | i | ? | -15% | 10µM* | -14%
Cc1nc(Nc2ccc(F)cc2)[nH]c(=O)c1CCC(C)C | ? | i | -28% | -56% | 15µM* | ?
CCOc1ccc(Nc2c3ccccc3nc3ccccc23)cc1 | ? | ? | 11µM* | -53% | -29% | ?
COc1cccc(Nc2nc(C(N)CCc3ccccc3)cs2)n1 (stereo unspecified) | ? | ? | 28µM* | -91% | nt | nt
COc1ccc(C(=O)NNc2ccccc2)cc1 | -12% | i | -1% | 0% | 0% | -2%
O=C(Nc1ccc(N2CCOCC2)nc1)c1ccc(Cl)cc1 | -50% | i | 11% | -22% | 21µM* | -20%
CCc1sc(C(=O)Nc2ccc(OC)c(S(=O)(=O)N3CCOCC3)c2)cc1C | -23% | i | -35% | -13% | ? | -8%
CC(CCc1ccccc1)NC(=O)c1cccc(F)c1 (stereo unspecified) | 11µM* | i | 2% | -44% | -2% | 7%
CCc1cccc(NS(=O)(=O)c2ccc3c(c2)n(C)c(=O)n3C)c1 | -9% | i | -20% | -24% | 13µM* | -6%
CN(C)CCCn1c(SCC(=O)N2c3ccccc3Sc3ccccc32)nc2ccccc2c1=O | -21% | 25µM* | 28µM* | 10µM* | 2% | -2%
SMILES | TGFb inhibitor | ATXN viability | ATXN2 expr inh | HepG2 tox | Nrf2 block | A549 tox
CCOc1cc(CNCCCN2CCOCC2)cc(Br)c1OCc1ccccc1Cl | 14µM* | ? | -22%[11.3 µM] | -93% | -12% | -12%
COc1ccc(CSCC(=O)N/N=C/c2ccccc2O)cc1 | -22% | i | 25µM* | -19% | -7% | 6%
COc1ccc(OC)c2c1C(=O)C(Cl)=C(Cl)C2=O | 3.2µM* | 7.9µM* | 7.1µM* | -103% | -3% | ?
C(=C\c1ccccc1)/CN1CCN(C(c2cccc3ccccc23)c2nnnn2Cc2ccccc2)CC1 (stereo unspecified) | ? | i | -15% | -2% | nt | nt
CCN(CC)CCNC(C(=O)Nc1cccc(C(C)=O)c1)c1ccccc1 (stereo unspecified) | -29% | i | -6% | 13µM* | 13% | 6%
Cc1onc(-c2ccccc2)c1NC(=O)N(CCC#N)Cc1ccccc1 | -1% | i | -16% | -16% | -5% | -2%
Cc1cc(C)c2c(n1)nn1c(C)c(CCC(=O)Nc3cccc(C)c3C)c(C)nc21 | -3% | i | -2% | -1% | 6% | -3%
CN(C)Cc1csc(NC(=O)Nc2cccc(C(F)(F)F)c2)n1 | -1% | i | -11% | -54% | nt | nt
CCC(=O)N1CCC(C)(C(=O)NCc2ccc(F)cc2)C1 (stereo unspecified) | 0% | i | 5% | 4% | nt | nt
O=C(Nc1cccc(Br)c1)c1cccc(OC(=S)N2CCOCC2)c1 | ? | ? | ? | -8% | 16µM* | -2%
O=C(O)CCCn1c(O)c(C=C2N=c3ccccc3=N2)sc1=S | 0% | ? | -16% | -4% | -14% | ?
Oc1ccccc1-c1cc(C(F)(F)C(F)F)[nH]n1 | 11µM* | i | 28% | -36% | 7% | -8%
O=C(Cc1ccccc1)CC(CC(=O)c1ccccc1)c1ccccc1 (stereo unspecified) | -6% | i | nt | -51% | nt | nt
COc1ccc(CCNC(=O)c2ccc([N+](=O)[O-])cc2Cl)cc1OC | 8% | i | -27% | -6% | -16% | 1%

Source: PubChem BioAssay
